Whole data set: some 110,000 compounds, median “z-score” near -0.1, cut for the highest 2% near 2. This is one part of a sample in which the highest values are shown more often than they occur. Activity calls are given as the source filed them.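 The calls were made as follows: active = z-score in the third read window above 3 or below -3; inactive = the rest.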
Each compound was assayed against Metabotropic glutamate receptor 8 (Rattus norvegicus) (UniProt P70579) (assay: rat mGluR8 modulators via GIRK flux, primary screen, cell-based, thallium flux, HTS (AID 488969)). Conditions: HEK293 rat mGluR8, GIRK (G protein-gated inwardly rectifying potassium channel) thallium flux, FluoZin2; at 10 µM; stronger effect = higher value; submaximal glutamate (EC20) added with thallium.
Sequence of Metabotropic glutamate receptor 8 (Rattus norvegicus) (P70579 whole entry, looked up): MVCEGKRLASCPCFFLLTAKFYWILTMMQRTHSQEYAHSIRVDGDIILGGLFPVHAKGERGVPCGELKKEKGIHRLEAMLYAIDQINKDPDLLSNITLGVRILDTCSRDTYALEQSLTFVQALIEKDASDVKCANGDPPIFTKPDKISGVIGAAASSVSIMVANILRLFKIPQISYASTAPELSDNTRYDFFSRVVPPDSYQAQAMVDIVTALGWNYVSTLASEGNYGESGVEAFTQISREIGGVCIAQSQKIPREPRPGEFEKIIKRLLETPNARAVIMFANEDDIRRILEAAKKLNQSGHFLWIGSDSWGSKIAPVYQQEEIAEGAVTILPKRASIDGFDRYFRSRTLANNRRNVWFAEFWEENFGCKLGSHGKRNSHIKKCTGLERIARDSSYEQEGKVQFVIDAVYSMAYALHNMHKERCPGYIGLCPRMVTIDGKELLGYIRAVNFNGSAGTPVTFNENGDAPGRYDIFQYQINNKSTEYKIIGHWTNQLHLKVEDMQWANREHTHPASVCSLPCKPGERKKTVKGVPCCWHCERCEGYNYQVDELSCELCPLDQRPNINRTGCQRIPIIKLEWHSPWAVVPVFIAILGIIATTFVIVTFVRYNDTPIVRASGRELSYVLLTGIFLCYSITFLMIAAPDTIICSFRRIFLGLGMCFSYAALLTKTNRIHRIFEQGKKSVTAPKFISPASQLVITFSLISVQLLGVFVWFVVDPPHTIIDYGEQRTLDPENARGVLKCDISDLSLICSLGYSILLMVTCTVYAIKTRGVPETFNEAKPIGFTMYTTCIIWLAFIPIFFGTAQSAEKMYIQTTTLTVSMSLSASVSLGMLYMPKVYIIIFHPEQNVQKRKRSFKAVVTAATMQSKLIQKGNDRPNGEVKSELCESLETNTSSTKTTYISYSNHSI
Compound `Cc1cc(=O)[nH]c(SCC(=O)N2CCCc3ccccc32)n1` has a z-score of 0.265.
With `CCNc1nc(NC#N)nc(SCC(=O)OCC)n1` the z-score was -0.413.
In the case of `O=C(CSc1nnc(-c2ccc(OC(F)F)cc2)o1)NC(=O)NCc1ccco1`, the z-score is reported as -0.253.
`CN=Cc1sc2ccccc2c1O` showed a z-score of 0.0625.
`Clc1ccccc1CSc1nnc(-c2ccccn2)n1Cc1ccco1` showed a z-score of 0.314.
Work on `CCn1cc(S(=O)(=O)CC(=O)Nc2cc(C)ccc2C)c2ccccc21` yielded a z-score of 2.61.
For `C/C(=N\Nc1ccc([N+](=O)[O-])cc1[N+](=O)[O-])c1ccc(-n2nncc2C(C)(C)C)cc1`, the z-score was -2.37.
`COc1ccc(/C=C/C(=O)NC(=S)Nc2cc3oc4ccccc4c3cc2OC)cc1` was tested, and the z-score was 0.0202.
`O=C1C2CCCN2C(c2cccc(Br)c2)N1c1ccc(F)cc1` (stereo not drawn) was tested, and the z-score was -0.401.
`Cn1c(=O)[nH]c2cc(Cl)cnc21` was tested, and the z-score was 0.0453.
Work on `N#C/C(=C(/O)C(Cl)c1ccccc1)c1nc2ccccc2s1` (stereo not drawn) yielded a z-score of -0.476.
`CCCn1c(-c2ccc(F)cc2)cnc1SCC(=O)O` showed a z-score of -0.678.
`COc1cc2c(cc1NC(=O)c1cccc(Br)c1)CCCC2` gave a z-score of 0.201.
For `OCCCN=c1cc(-c2ccccc2)oc2ccc(Cl)cc12`, the z-score was 3.32 (active).
In the case of `CCSc1nnc(NC(=O)C(Cc2ccccc2)n2cccc2)s1` (stereo not drawn), the z-score is reported as 4.24 (active).
For `O=C(N/N=C/c1cnc2ccccc2n1)c1cccc(F)c1`, the z-score was 0.223.
Work on `Cc1ccccc1OCC(=O)O/N=C(\N)Cc1ccc(Cl)cc1` yielded a z-score of -0.483.
Compound `Cc1ccc(S(=O)(=O)n2cnc3cc([N+](=O)[O-])ccc32)cc1C` has a z-score of 2.81.
`O=C(/C=C/c1ccccc1)NC(NC(=S)Nc1ccc(Cl)cc1Cl)C(Cl)(Cl)Cl` (stereo not drawn) gave a z-score of 0.717.
`COc1ccc(NC(=S)N/N=C2/CCCc3c(C)cc(C)cc32)cc1` was tested, and the z-score was 0.0188.
With `O=C(Nc1ncc(Br)s1)C(Cc1ccccc1)n1cccc1` (stereo not drawn) the z-score was 7 (active).
Compound `CCC(=O)N1CCN(c2ccccc2NC(=O)COc2cc(C)ccc2C(C)C)CC1` has a z-score of 0.696.
With `COc1ccc(C(C#N)N2N=C(c3ccccc3)CC2c2ccccc2)cc1OC` (stereo not drawn) the z-score was 0.0225.
`COC(=O)CC(NC(=O)c1ccc(C)cc1)c1ccccc1` (stereo not drawn) gave a z-score of -0.129.
Compound `CCC(=O)Nc1c(-c2ccc(OC)cc2)c(=O)c2ccccc2n1C` has a z-score of 2.76.
Work on `Cn1cc(Cl)c(C(=O)Nc2nc3ccc(Cl)cc3s2)n1` yielded a z-score of 0.119.
`CCn1c(=NC(=O)CSC(C)=O)sc2ccccc21` was tested, and the z-score was 3.49 (active).
Compound `COC(=O)c1c(NC(=O)COC(=O)[C@@H](NS(=O)(=O)c2ccccc2)C(C)C)sc2c1CCC2` has a z-score of 0.129.
For `C/C(=N/NC(=O)c1ccc2c(c1)OCO2)c1ccc(NC(=O)C(F)(F)F)cc1`, the z-score was -0.151.
Work on `C=C(C)Cn1c(=S)[nH]c2ccccc2c1=O` yielded a z-score of -0.0946.
For `Cc1ccc2cc(COC(=O)c3ccncc3)c(=O)[nH]c2c1`, the z-score was -0.162.
In the case of `Brc1ccc(-c2nnc3c4ccccc4nc(N4CCOCC4)n23)cc1`, the z-score is reported as 4.42 (active).
`Cc1ccsc1-c1n[nH]c(=S)n1C1CCCCC1` was tested, and the z-score was 0.261.
With `CCc1ccc(OCC(=O)N/N=C/c2cc([N+](=O)[O-])ccc2N2CCOCC2)cc1` the z-score was 0.198.
For `COc1ccc(OCC(=O)NC(=S)Nc2ccc(S(=O)(=O)Nc3cc(OC)nc(OC)n3)cc2)cc1`, the z-score was -0.254.
`CNc1ccc(Br)cc(C(=O)/C=C/c2ccc(OC)cc2OC)c1=O` was tested, and the z-score was -0.255.
With `Cc1ccc(C2CC(c3cccs3)n3nc(N)nc3N2)cc1` (stereo not drawn) the z-score was 0.263.
`COc1ccc(OCc2nc3ccc(S(=O)(=O)Nc4ccccc4Cl)cc3[nH]2)cc1` gave a z-score of -0.822.
With `Cc1cc(C)nc(NS(=O)(=O)c2ccc(NC(=O)CCC3COc4ccccc4O3)cc2)n1` (stereo not drawn) the z-score was -0.4.
Work on `O=C(O)c1ccccc1C(=O)Nc1n[nH]c(=S)s1` yielded a z-score of -0.153.
Work on `CCOC(=O)N1CCC(N2C(=O)c3cc(C(=O)NC4CCCCC4)ccc3C2O)CC1` (stereo not drawn) yielded a z-score of -0.198.
With `CC1(C)Cc2ccccc2C(/C(=N\Nc2cccc(Cl)c2)C(N)=O)=N1` the z-score was 3.23 (active).
With `COc1ccc(OC)c(NC(=O)C(=O)NNC(=O)c2cccs2)c1` the z-score was 1.69.
For `O=C(CN1C(=O)c2ccccc2C1=O)NCCc1c[nH]c2ccccc12`, the z-score was -0.164.
Work on `CC(=O)Nc1ccc(NC(=S)Nc2ccccc2)cc1` yielded a z-score of -0.0688.
`Cc1cc(/C=C(\C#N)C(=O)Nc2ccccc2)c(C)n1-c1ccc2c(c1)OCO2` gave a z-score of -0.335.
`CC1CCCN(C(=O)CSCC(=O)Nc2nc(-c3cccs3)cs2)C1` (stereo not drawn) showed a z-score of 0.503.
`COC(=O)c1ccccc1NC(=S)NC(NC(=O)c1ccco1)C(Cl)(Cl)Cl` (stereo not drawn) was tested, and the z-score was 15.3 (active).
For `CC(C)(C)c1ccc(CSc2nnc(-c3ccccn3)n2Cc2ccco2)cc1`, the z-score was -0.295.
Work on `COc1ccccc1NC(=O)N(Cc1ccco1)Cc1cc2ccc(C)c(C)c2[nH]c1=O` yielded a z-score of -1.77.
Compound `O=C(Nc1ccccc1)N1CCN(c2ccc(F)cc2)CC1` has a z-score of 0.147.
In the case of `CCCn1c(=N)n(CC(O)c2ccco2)c2ccccc21` (stereo not drawn), the z-score is reported as 0.907.
`CC1(C)CC(=O)N(CC(=O)NCc2ccccc2)c2ccccc2S1(=O)=O` showed a z-score of -0.409.
`Cc1cc2cc3c(cc2nc1SCc1ccc(C(=O)O)cc1)OCCO3` showed a z-score of -0.554.
In the case of `CCCC(=O)Nc1ccc(NC(=O)C2CC2)cn1`, the z-score is reported as 13.2 (active).
`O=C(CC12CC3CC(CC(C3)C1)C2)N1CCCC1` was tested, and the z-score was -0.327.
`COc1ccc(NC(=S)NC(NC(=O)c2ccccc2Cl)C(Cl)(Cl)Cl)c([N+](=O)[O-])c1` (stereo not drawn) showed a z-score of -0.469.
`COc1cccc(NC(=O)C(Sc2nnc3ccccn23)c2ccccc2)c1` (stereo not drawn) was tested, and the z-score was -0.184.
Work on `CCOc1ncccc1C(=O)OCc1nnc(-c2ccccc2)o1` yielded a z-score of -0.473.
In the case of `CCN(CC)C(=O)CN(c1ccc2c(c1)OCO2)S(C)(=O)=O`, the z-score is reported as 2.51.
With `Cc1ccc(-n2c(SCC(N)=O)nc3c(c2=O)C2(CCCC2)Cc2ccccc2-3)cc1` the z-score was -0.348.
`COc1ccc(/C=C2\SC(=O)NC2=S)cc1OC` gave a z-score of 2.05.
For `COc1cc(OC)cc(C(=O)NC(=S)NCCc2ccccc2)c1`, the z-score was 2.08.
Work on `Cc1cc(C)nc(NC(=O)c2ccc(C)c([N+](=O)[O-])c2)n1` yielded a z-score of -0.0674.
For `CCCCOc1cccc(C(=O)NC(=S)Nc2cccc(C(F)(F)F)c2)c1`, the z-score was 1.84.
With `O=C(c1sc2cc(F)ccc2c1Cl)N1CCN(c2cccc(Cl)c2)CC1` the z-score was -0.403.
`COc1ccc(-c2csc(-c3cc4ccccc4oc3=N)n2)cc1` gave a z-score of -0.00953.
`CC(C)C(=O)NC(=S)Nc1nnn(C)n1` showed a z-score of 0.169.
For `CCOc1ccc(-n2c(C)nc3cc(C(=O)NCc4ccco4)ccc32)cc1`, the z-score was 0.364.
`C=CCNC(=O)c1cc(Cl)ccc1Cl` gave a z-score of 0.018.
`O=C(CSc1ccccc1)N(c1ccc(Br)cc1)c1nccs1` was tested, and the z-score was 9.08 (active).
With `CCOCC(=O)Nc1nnc(Cc2ccc(OC)cc2)s1` the z-score was -0.115.
`CCCCCCc1cc2cc(C(N)=O)c(=N)oc2cc1O` showed a z-score of -1.44.
In the case of `CCNS(=O)(=O)c1cc(S(C)(=O)=O)ccc1Cl`, the z-score is reported as 8.32 (active).
Work on `CCn1c(SCC(N)=O)nnc1-c1ccc(S(=O)(=O)N2CCN(C)CC2)cc1` yielded a z-score of -0.217.
Work on `Cc1cccc(OCCn2c(=O)sc3ccccc32)c1` yielded a z-score of -0.343.
`O=C1c2cccc3cccc(c23)C(=O)N1OS(=O)(=O)c1ccc(Cl)cc1` gave a z-score of 0.123.
`COc1ccc(NC(=O)CN2C(=O)C(C)Oc3ccccc32)cc1` (stereo not drawn) gave a z-score of -0.12.

Source: PubChem BioAssay AID488969 (Vanderbilt High Throughput Screening Facility, 2010)
